Source: PubChem BioAssay (NCI)
This is part of a sample that, as a whole, favours compounds with a hit. Of some 79,000 tested, about 15% had one in any assay. Values without a mark were called inactive. Active and inactive are the calls of the source. Cut-off read from the data, not from the text of the source: active = growth inhibition above about 70%; inactive = the rest.

What was measured:
[1] = NCI Yeast Anticancer Drug Screen. Data for the rad50 strain (AID 155);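 note: 0% = growth of vehicle-only cultures of the same strain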; details: S. cerevisiae rad50 strain growth inhibition; at 50.0 µM; stronger effect = higher value
Outline: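 Yeast carrying a defined DNA repair defect were exposed to test compounds, and growth was compared with vehicle-treated controls to give percent inhibition.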

[2] = NCI Yeast Anticancer Drug Screen. Data for the mec2-1 strain (AID 157); details: S. cerevisiae mec2-1 strain, at 50.0 µM, stronger effect = higher value
Outline: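 Mutant yeast (mec2-1) grown with compound; growth inhibition relative to vehicle control reported.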

[3] = NCI Yeast Anticancer Drug Screen. Data for the sgs1 mgt1 strain (AID 161);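 note: 0% = growth of cultures given vehicle only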; details: S. cerevisiae sgs1 mgt1 strain, at 50.0 µM, stronger effect = higher value
Outline: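 Compounds are added to genetically altered yeast, and growth is compared with cultures given vehicle alone to give percent inhibition.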

[4] = NCI Yeast Anticancer Drug Screen. Data for the cln2 rad14 strain (AID 165);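 note: 0% = growth equal to vehicle treated cultures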; details: S. cerevisiae cln2 rad14 strain, at 50.0 µM, stronger effect = higher value
Outline: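 Readout is yeast growth inhibition versus vehicle-treated controls, using a strain with cln2 and rad14 alterations exposed to compound.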

[5] = NCI Yeast Anticancer Drug Screen. Data for the bub3 strain (AID 167); details: S. cerevisiae bub3 mutant strain, at 50.0 µM, stronger effect = higher value
Outline: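 Compounds were applied to a genetically altered yeast strain carrying a cell-cycle control defect. Growth inhibition was scored against vehicle-treated controls.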

[6] = NCI Yeast Anticancer Drug Screen. Data for the mlh1 rad18 strain (AID 175); details: S. cerevisiae mlh1 rad18 strain growth inhibition; at 50.0 µM; stronger effect = higher value
Outline: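 Genetically defined yeast (DNA repair-deficient) exposed to compounds; growth inhibition determined relative to vehicle.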

Row | Compound | growth inhibition [1] | growth inhibition [2] | growth inhibition [3] | growth inhibition [4] | growth inhibition [5] | growth inhibition [6]
1 | CN1CN(c2ccccc2)C2(CCN(Cc3csc4ccccc34)CC2)C1=O | -50.9% | -31.5% | -47.5% | -1.3% | -7.1% | -20.1%
2 | CCOC(=O)c1cc2c(cn1)[nH]c1ccccc12 | 41.2% | 34.2% | 43.4% | 0% | 26.9% | 16.8%
3 | NNC(=S)N/N=C(\C(=O)Nc1cccc(O)c1)C1C(=O)NC(=S)NC1=O | -6.65% | -10.6% | -13.7% | -0.05% | 2.55% | -17.9%
4 | CCOC(=O)/C=C1/C=C(C)CC(C)(C)C1 (tested in a mixture with another compound) | -0.3% | -58.7% | -9.1% | -40.5% | 19% | 1.7%
5 | CC1(C[N+](C)(C)C)COC(C)(C)O1 (centres undefined) | -3.95% | 11.6% | 5.25% | -2.85% | 5.3% | 3.95%
6 | CC(=O)C1(O)CCC2(O)C3(O)CC=C4CC(O)CCC4(C)C3CC(OC(=O)c3ccc(O)cc3)C12C (centres undefined) | 8.5% | 2.85% | -12.8% | -1.7% | -1.6% | -50.4%
7 | CN(CCC#N)c1ccc(C=C(C#N)C#N)cc1 | 7.25% | 11.3% | 7.65% | 8.05% | 24.7% | 5.65%
8 | CCC(=O)OC1(c2ccccc2)CCN(CCC(O)c2ccccc2)CC1C (centres undefined) | -14.9% | -1.45% | 1.45% | -34.9% | 1.1% | 6.2%
9 | C#CCOC(N)=O | 1.05% | -15.1% | -7.65% | -18.6% | -14.8% | -17.6%
10 | O=C(O)C(Cc1cnc[nH]1)N1C(=O)c2ccccc2C1=O (centres undefined) | -16.6% | -12.9% | -1% | -24.9% | -10% | -8.85%
11 | C[C@]12CCC(=O)C[C@@H]1CC[C@@H]1[C@@H]2CC[C@]2(C)[C@@H]3OCCC[C@H]3C[C@@H]12 | 22.4% | -0.5% | 46.5% | 14.7% | 19.1% | 39.2%
12 | CCOC(=O)/C(=C\c1ccc(N(C)C)cc1)[Se]c1ccccc1 | 12.7% | -2.8% | -0.3% | 5% | 18.6% | 56.4%
13 | COc1ccc(S(=O)(=O)F)cc1NC(=O)CCc1ccc(N2C(N)=NC(N)=NC2(C)C)cc1Cl | 79.8% (active) | 78.5% (active) | 86.8% (active) | 16.2% | 4.7% | 65.2%
14 | OC1NC2CC3NC(O)C(O)NC3CC2NC1O (centres undefined) | -16.6% | -4.25% | 12.7% | 22.9% | 16.1% | 11.4%
15 | CC(=O)Oc1ccc(CCN(C)C2CC3CCC2(C)C3(C)C)cc1OC(C)=O (centres undefined) | 51.4% | 21.4% | 46.2% | -11.2% | 6.1% | 41%
16 | N#CCC(N)C(=O)O (centres undefined) | 0.7% | -11.1% | -11.8% | -34.4% | -9.2% | 8.65%
17 | [C-]#[O+].[C-]#[O+].[C-]#[O+].[CH3][Sn]([c]1ccccc1)[c]1ccccc1.[W].[c-]1[c-][c-][cH-][c-]1 | 98.2% (active) | 99.3% (active) | 98.5% (active) | 97.5% (active) | 99.3% (active) | 97.5% (active)
18 | CCN1C(=O)CC(=O)N(CC)C1=S | 24.4% | -12.4% | -8.55% | 12.2% | – | 21.2%
19 | CCOC(OCC)c1ccc2c(c1)OCO2 | 5.65% | -5.75% | 13.2% | 4.7% | – | 11.8%
20 | Cc1cc(NC(=O)CCc2ccc(N)cc2)ccc1S(=O)(=O)F | 89.5% (active) | 94.9% (active) | 96.5% (active) | 81.8% (active) | 95% (active) | 95.2% (active)
21 | N#Cc1ccc(/C=C/C(=O)O)cc1 | 17.2% | -10.4% | -9.15% | -60.2% | – | -4.3%
22 | CC(Oc1ccc([N+](=O)[O-])cc1Cl)C(=O)Nc1ccc(S(=O)(=O)F)cc1 (centres undefined) | -12.8% | -14.4% | -9.4% | 4% | – | -12.6%

Row | Compound | growth inhibition [1] | growth inhibition [2] | growth inhibition [3] | growth inhibition [4] | growth inhibition [5] | growth inhibition [6]
23 | CC(C)OP(=O)(OCCCO)C(Cl)Cl (centres undefined) | 0.35% | 17.1% | 1.1% | 2.55% | – | 0.75%
24 | C=Cn1nnnc1N | -3% | 2.05% | -10.3% | 8.6% | 14.3% | 4.5%
25 | COC(=O)C1(O)c2ccccc2N=C2C1CCN2C (centres undefined) | 15.1% | -11.4% | -8.85% | 6.4% | – | 16.9%
26 | C1=CC2C=CC(C=C1)[PH+]2c1ccccc1.C1=CC2C=CC(C=C1)[PH+]2c1ccccc1.[C-]#[O+].[C-]#[O+].[C-]#[O+].[Fe] (centres undefined) | -20.1% | 4.4% | -6.6% | 26.1% | – | -4.85%
27 | CCCCCCCCCCCCCCCCCC(=O)[O][Pb]([CH3])([CH3])[CH3] | 0.8% | 0.5% | 18.8% | 21.6% | – | 13.1%
28 | CN(C)CCNc1nc2c(no[n+]2[O-])c2ccccc12 | -28.9% | -24.8% | -14.3% | -12.8% | – | -19.9%
29 | CC(C)COC(=O)Cc1ccccc1 | 23.2% | 12.6% | 13.7% | -30.1% | – | 25.4%
30 | Cc1ccc(NC(=O)C(=O)C2C(=O)NC(=O)NC2=O)c(C)c1 | 13.9% | 9.75% | 5.75% | 11.2% | – | 17.6%
31 | CN(C)C(=O)C(CC[N+](C)(C)C)(c1ccccc1)c1ccccc1 | 8.65% | 5.5% | 5.55% | 24.7% | – | -10.1%
32 | C=[CH][Sn]([Cl])([Cl])[CH]=C.CN(C)P(=O)(N(C)C)N(C)C | 28.5% | 32.5% | 44.4% | 28.1% | – | 54.1%
33 | COc1ccc(C)cc1C(CC(=O)O)CC(=O)N(CCCl)CCCl (centres undefined) | 39.6% | -2.45% | 6.05% | 17.7% | – | 21.6%
34 | C1CN([PH+](N2CC2)N2CC2)CCO1.C1CN([PH+](N2CC2)N2CC2)CCO1.[Cl][Pt][Cl] | 5.3% | 26.6% | 10% | -8.85% | – | 22.7%
35 | CCOP(=O)(OCC)/C(C#N)=C/c1nccn1C | -15.2% | 0.15% | -13.7% | 34.3% | – | -34.4%
36 | COc1ccc2nc3c4ccccc4scc-3c2c1 | 99.4% (active) | 99.5% (active) | 99.5% (active) | 99.2% (active) | – | 99.3% (active)
37 | CNC(=O)Oc1ccc(Br)cc1Br | 29.4% | -0.95% | -2.6% | -3.55% | – | 2.35%
38 | Cc1c[nH]c2c1C13CC1CN(C(=O)c1cc4cc(NC(=O)c5cc6ccccc6o5)ccc4[nH]1)C3=CC2=O (centres undefined) | 84.9% (active) | 91.4% (active) | 90.3% (active) | 88.2% (active) | – | 89% (active)
39 | CCC[CH2][Sn]([Cl])([Cl])[CH2]CCC.c1ccncc1 | 95.5% (active) | 97.5% (active) | 98.2% (active) | 98.3% (active) | – | 98% (active)
40 | O=C(Nc1cccc(S(=O)(=O)F)c1)c1cccc([N+](=O)[O-])c1 | 96.5% (active) | 94.8% (active) | 98.5% (active) | 91.7% (active) | – | 96.8% (active)
41 | CN(C)[C@@H]1C(=O)C(C(N)=O)=C(O)[C@]2(O)C(=O)C3C(=O)c4c(O)ccc(Cl)c4[C@](C)(O)[C@H]3C[C@@H]12 (some centres undefined) | -6.15% | 7.5% | 22.8% | -2.35% | – | -2.9%
42 | COCC1OC2OC3C(COC)OC(OC4C(COC)OC(OC5C(COC)OC(OC6C(COC)OC(OC7C(COC)OC(OC8C(COC)OC(OC1C(O)C2O)C(O)C8O)C(O)C7O)C(O)C6O)C(O)C5O)C(O)C4O)C(O)C3O (centres undefined) (tested in a mixture with another compound) | 13.2% | -13.6% | -4.6% | 20.1% | – | -64.7%
43 | S=C(N/N=C\c1cccc(I)c1)NC1CN2CCC1CC2 (centres undefined) | 19.1% | 3.25% | 14.4% | 14.8% | – | 13.9%
